From publication PMC7862700, “An all-to-all approach to the identification of sequence-specific readers for epigenetic DNA modifications on cytosine”

How the values were obtained:
Assay in all cases: DAPPL (digital affinity profiling via proximity ligation, sequencing); 10 mM Tris-HCl pH 7.5, 50 mM NaCl, 1 mM DTT, 4% glycerol, room temperature, 30 min; GST-TFs on glutathione beads, 16-mer random dsDNA library, 0.1% formaldehyde crosslink after washing; high values mean tight binding
[1] = biological target: T1, FEV (Homo sapiens, UniProt Q99581 1-238); conditions: protein: recombinant; tags: N-terminal GST; dsDNA, one strand shown
T1 sequence: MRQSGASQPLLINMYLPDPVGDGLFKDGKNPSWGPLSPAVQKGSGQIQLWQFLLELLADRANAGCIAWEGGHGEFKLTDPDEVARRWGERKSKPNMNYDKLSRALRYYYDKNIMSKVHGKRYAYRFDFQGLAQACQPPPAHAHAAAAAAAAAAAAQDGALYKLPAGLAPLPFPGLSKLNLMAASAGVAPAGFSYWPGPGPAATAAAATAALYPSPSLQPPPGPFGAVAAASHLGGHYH
Outline: (§1)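 GST fusions of human transcription factors were expressed in yeast and captured with glutathione beads. Once given DNA barcodes and pooled alongside a tag-only sample, they were incubated for 30 min at room temperature with 200 nmole of a random double-stranded 16-mer DNA library in Tris/NaCl/DTT/glycerol buffer, then washed, crosslinked (0.1% formaldehyde), proximity-ligated, PCR-amplified and sequenced on an Illumina NextSeq500. The binding signal of each hexamer is its read frequency for a factor divided by its frequency for the tag-only sample.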

[2] = biological target: ETV5 (Homo sapiens, UniProt P41161 1-510); conditions: protein: recombinant; tags: N-terminal GST; dsDNA, one strand shown
Sequence of ETV5 (P41161 whole entry): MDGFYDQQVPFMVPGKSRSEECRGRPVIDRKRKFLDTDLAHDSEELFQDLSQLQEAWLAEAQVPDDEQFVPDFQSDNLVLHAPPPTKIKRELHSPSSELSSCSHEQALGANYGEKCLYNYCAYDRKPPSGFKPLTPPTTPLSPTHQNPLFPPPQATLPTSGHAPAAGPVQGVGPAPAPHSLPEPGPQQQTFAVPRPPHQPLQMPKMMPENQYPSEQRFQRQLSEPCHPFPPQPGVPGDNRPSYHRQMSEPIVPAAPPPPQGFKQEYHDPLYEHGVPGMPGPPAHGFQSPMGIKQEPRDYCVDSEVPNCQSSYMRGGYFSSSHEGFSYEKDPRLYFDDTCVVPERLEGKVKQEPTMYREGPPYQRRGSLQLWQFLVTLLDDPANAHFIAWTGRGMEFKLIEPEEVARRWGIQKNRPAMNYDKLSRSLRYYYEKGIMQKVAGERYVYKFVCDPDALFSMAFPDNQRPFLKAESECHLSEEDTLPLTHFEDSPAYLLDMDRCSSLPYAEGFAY
Outline: as §1

[3] = biological target: HSF1 (Homo sapiens, UniProt Q00613 1-529); conditions: protein: recombinant; tags: N-terminal GST; chain copies: 3; dsDNA, one strand shown
Sequence of HSF1 (Q00613 whole entry): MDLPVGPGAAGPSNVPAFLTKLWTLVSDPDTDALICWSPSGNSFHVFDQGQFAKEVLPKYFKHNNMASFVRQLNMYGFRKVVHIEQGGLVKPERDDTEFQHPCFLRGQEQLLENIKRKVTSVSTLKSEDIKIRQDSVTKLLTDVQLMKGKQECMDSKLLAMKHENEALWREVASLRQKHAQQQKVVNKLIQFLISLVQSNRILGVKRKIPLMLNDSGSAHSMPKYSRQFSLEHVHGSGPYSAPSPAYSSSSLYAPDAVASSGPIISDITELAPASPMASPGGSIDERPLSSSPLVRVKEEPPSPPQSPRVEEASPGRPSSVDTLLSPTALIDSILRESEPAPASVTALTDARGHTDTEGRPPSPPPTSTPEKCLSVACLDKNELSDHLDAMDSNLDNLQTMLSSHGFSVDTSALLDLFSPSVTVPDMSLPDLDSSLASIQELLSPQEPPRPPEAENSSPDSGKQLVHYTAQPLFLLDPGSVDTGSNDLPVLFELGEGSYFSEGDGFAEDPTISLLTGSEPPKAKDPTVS
Outline: as §1

[4] = biological target: T2, SPIC (Homo sapiens, UniProt Q8N5J4 1-248); conditions: protein: recombinant; tags: N-terminal GST; dsDNA, one strand shown
T2 sequence: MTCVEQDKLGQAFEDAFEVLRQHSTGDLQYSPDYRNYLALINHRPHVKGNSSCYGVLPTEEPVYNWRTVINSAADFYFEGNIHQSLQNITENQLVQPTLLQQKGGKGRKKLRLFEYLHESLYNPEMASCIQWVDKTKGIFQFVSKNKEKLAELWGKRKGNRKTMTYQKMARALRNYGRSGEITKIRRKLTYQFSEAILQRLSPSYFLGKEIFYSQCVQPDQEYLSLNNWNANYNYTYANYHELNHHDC
Outline: as §1

[5] = biological target: ELF4 (Homo sapiens, UniProt Q99607 1-663); conditions: protein: recombinant; tags: N-terminal GST; dsDNA, one strand shown
Sequence of ELF4 (Q99607 whole entry): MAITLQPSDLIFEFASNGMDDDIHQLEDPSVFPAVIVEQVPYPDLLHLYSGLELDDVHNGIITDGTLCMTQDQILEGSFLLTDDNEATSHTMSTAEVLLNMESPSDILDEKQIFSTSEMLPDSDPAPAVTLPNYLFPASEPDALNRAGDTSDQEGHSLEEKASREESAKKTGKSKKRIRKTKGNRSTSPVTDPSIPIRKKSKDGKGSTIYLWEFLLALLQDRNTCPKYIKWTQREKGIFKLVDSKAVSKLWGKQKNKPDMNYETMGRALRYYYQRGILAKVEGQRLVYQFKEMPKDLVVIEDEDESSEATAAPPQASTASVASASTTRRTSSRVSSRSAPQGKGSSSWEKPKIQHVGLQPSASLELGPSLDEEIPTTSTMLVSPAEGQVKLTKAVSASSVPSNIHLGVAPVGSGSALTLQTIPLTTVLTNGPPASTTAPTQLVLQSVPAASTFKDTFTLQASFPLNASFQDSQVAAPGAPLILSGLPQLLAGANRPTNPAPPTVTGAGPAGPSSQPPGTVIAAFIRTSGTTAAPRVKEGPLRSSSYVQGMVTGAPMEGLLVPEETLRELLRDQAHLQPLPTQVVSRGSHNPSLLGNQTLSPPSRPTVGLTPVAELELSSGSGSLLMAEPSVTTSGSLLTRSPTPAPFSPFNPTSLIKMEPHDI
Outline: as §1

[6] = biological target: T3, ELK4 (Homo sapiens, UniProt P28324-2 1-405); conditions: protein: recombinant; tags: N-terminal GST; dsDNA, one strand shown
T3 sequence: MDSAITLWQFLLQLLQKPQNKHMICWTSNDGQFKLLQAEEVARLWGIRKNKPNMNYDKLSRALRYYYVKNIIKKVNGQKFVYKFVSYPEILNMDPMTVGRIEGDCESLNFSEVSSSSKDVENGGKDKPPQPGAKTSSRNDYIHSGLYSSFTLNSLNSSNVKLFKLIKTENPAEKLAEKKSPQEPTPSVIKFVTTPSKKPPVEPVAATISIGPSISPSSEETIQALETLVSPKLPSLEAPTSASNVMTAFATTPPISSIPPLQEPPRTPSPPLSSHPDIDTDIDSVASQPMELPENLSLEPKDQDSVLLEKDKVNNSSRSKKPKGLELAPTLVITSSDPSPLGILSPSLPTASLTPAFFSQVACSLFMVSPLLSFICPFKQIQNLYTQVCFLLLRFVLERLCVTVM
Outline: as §1

[7] = biological target: T4, ETV2 (Homo sapiens, UniProt O00321 1-342); conditions: protein: recombinant; tags: N-terminal GST; dsDNA, one strand shown
T4 sequence: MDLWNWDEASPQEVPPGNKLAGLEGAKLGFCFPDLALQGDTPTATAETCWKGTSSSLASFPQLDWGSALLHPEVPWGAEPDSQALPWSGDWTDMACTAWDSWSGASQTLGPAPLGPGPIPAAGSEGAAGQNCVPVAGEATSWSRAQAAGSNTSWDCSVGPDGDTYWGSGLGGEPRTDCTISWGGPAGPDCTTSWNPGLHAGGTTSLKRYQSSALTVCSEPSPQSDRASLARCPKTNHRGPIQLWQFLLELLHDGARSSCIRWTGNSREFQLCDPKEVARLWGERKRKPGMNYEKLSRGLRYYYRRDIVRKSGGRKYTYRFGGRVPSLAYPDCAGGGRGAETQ
Outline: as §1

[8] = biological target: T5, ELF3 (Homo sapiens, UniProt P78545 1-371); conditions: protein: recombinant; tags: N-terminal GST; dsDNA, one strand shown
T5 sequence: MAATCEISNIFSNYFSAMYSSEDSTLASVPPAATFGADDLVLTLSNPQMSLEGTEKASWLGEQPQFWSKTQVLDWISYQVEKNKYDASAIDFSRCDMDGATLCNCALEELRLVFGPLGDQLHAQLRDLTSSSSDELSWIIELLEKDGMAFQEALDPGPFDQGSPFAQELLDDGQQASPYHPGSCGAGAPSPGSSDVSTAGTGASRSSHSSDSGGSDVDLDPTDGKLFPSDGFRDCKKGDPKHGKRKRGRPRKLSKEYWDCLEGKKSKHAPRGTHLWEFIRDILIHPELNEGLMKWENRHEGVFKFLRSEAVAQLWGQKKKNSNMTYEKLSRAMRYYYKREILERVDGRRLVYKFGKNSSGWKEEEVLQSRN
Outline: as §1

[9] = biological target: CRX (Homo sapiens, UniProt O43186 1-299); conditions: protein: recombinant; tags: N-terminal GST; dsDNA, one strand shown
Sequence of CRX (O43186 whole entry): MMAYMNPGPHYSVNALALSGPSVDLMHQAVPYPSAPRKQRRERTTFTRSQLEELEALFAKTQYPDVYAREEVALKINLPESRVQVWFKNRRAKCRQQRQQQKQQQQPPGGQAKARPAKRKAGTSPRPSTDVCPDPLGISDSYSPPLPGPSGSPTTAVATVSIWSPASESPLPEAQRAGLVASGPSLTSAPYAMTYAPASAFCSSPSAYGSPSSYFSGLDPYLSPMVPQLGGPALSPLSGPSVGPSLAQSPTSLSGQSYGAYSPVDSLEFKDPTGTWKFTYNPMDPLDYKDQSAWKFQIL
Outline: as §1

[10] = biological target: ETV1 (Homo sapiens, UniProt P50549 1-477); conditions: protein: recombinant; tags: N-terminal GST; dsDNA, one strand shown
Sequence of ETV1 (P50549 whole entry): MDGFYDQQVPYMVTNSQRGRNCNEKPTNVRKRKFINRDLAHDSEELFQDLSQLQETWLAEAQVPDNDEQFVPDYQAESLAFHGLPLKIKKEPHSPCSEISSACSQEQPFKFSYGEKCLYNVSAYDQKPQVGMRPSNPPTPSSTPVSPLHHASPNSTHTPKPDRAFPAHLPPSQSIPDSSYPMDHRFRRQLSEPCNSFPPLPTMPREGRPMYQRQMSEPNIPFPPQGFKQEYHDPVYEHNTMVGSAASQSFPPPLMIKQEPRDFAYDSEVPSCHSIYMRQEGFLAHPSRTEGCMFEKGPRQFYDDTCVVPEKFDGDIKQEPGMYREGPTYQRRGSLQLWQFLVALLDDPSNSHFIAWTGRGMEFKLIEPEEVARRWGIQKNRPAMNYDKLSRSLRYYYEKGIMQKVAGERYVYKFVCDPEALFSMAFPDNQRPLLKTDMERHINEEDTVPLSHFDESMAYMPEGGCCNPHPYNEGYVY
Outline: as §1

With TCCTCT the binding signal [1] was 1.63 fold enrichment (6-mer frequency, TF over GST control), the binding signal [2] was 1.64 fold enrichment (6-mer frequency, TF over GST control) and the binding signal [3] was 1.51 fold enrichment (6-mer frequency, TF over GST control). The binding signal [4] was 1.67 fold enrichment (6-mer frequency, TF over GST control), the binding signal [5] was 1.69 fold enrichment (6-mer frequency, TF over GST control) and the binding signal [6] was 1.53 fold enrichment (6-mer frequency, TF over GST control). For the same sequence, the binding signal [7] was 1.68 fold enrichment (6-mer frequency, TF over GST control), the binding signal [8] was 1.66 fold enrichment (6-mer frequency, TF over GST control) and the binding signal [9] was 1.79 fold enrichment (6-mer frequency, TF over GST control). For the same sequence, the binding signal [10] was 1.74 fold enrichment (6-mer frequency, TF over GST control).
